Results as given in ChEMBL document CHEMBL3988442, “University of Dundee, Small-Polar-MMV Screening Library” (2021).

Each compound was assayed against Shiga toxin 2 (Escherichia coli O157:H7) (UniProt P09385+P09386) (assay: E. coli 0.157:H7 Shiga Toxin SOP - stx2 screening assay). Conditions: 30 µM.
Type: functional
Design: scale not given: direction of the effect not stated beside the values

First: O=c1ccc(-c2ccccc2F)nn1CCN1CCCS1(=O)=O
Second: CC(=O)N1CCCC1c1cccc(Cc2ccccc2F)n1 (stereo not given)
The Percent Effect of the first is lower: -0.28% for the first, 4.04% for the second.

Going from `CS(=O)(=O)CCN1CCC2(CCCN(C3CCOCC3)C2=O)C1` (stereo not given) to `CS(=O)(=O)N1CCC(Oc2cnccn2)CC1`, the Percent Effect rises from -11.9% to -5.3%.

Going from `CNC(=O)c1cc2c(nc1N(C)C)CCN(S(=O)(=O)CC(C)C)CC2` to `CC(C)N(C)C(=O)CN1CCCC(c2ccc(C(=O)O)cc2)C1` (stereo not given), the Percent Effect rises from -2.65% to 5.69%.

Going from `CCS(=O)(=O)N1Cc2nccn2CC(Cn2nc(C)nc2C)C1` (stereo not given) to `O=C(c1ccoc1)N1CCCn2cnc(COCC3CC3)c2C1`, the Percent Effect falls from 6.38% to -6.53%.

Compared with `CCCOc1ccc(CNC2CCCc3c2cnn3CC)cc1OC` (stereo not given), `COc1ccc(C)cc1NC(=O)Nc1cnc(N2CCN(C)CC2)nc1` is higher in Percent Effect: -22.9% for the first, -18.8% for the second.

Compared with `Cc1nc(CN(C)C2CCN(Cc3sc(C)nc3C)C2)no1` (stereo not given), `CCC1CN(Cc2ccccc2)CCN1Cc1nnc(C2CCC2)o1` (stereo not given) is lower in Percent Effect: -0.768% for the first, -9.86% for the second.

Compared with `CC(C)n1ncc2c1NC(=O)CC21C(=O)Nc2c(Cl)cc(Cl)cc21` (stereo not given), `CC(C)C(=O)N1CCCC(c2ncncc2-c2ccncc2)C1` (stereo not given) is lower in Percent Effect: 1.79% for the first, -34.6% for the second.

First: CC(O)CN1CCN(C(=O)c2ccc(Cn3cccc3)cc2)CC1 (stereo not given)
Second: CCOC(=O)N1CCN(C(=O)c2sc(-c3ccc(F)cc3)nc2C)CC1
The Percent Effect of the first is higher: 19.4% for the first, 8.24% for the second.

First: OC(CN1CCCCCCC1)c1ccc(F)cc1 (stereo not given)
Second: Cn1cc(CN2CC3(CCN(C(=O)c4ccoc4)C3)C2)cn1
The Percent Effect of the first is higher: 10.8% for the first, -8.68% for the second.

Going from `COc1c(CNCC(c2cccc(F)c2)N(C)C)c(C(C)C)nn1C` (stereo not given) to `CN(C)C[C@H]1OC[C@@H]2CCN(C(=O)c3cccn3C)C[C@@H]21`, the Percent Effect rises from -15.5% to -9.5%.
